These results are taken from PubChem BioAssay.

Active and inactive are the calls of the source.

A short description of test [1]: small molecules captured by biotinylated probe aFSTL3 – biochemical, small-molecule microarray, fluorescence 635/667, stem cell growth factor project, primary screen (AID 1064).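 Further: measures binding of the biotinylated anti-FSTL3 antibody to printed compounds.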 Conditions: higher = more signal.
A short description of test [2]: binders from COS7 lysate, DM2A8 probe, primary screen, torsin A project, cell lysate, small-molecule microarray, fluorescence 635/667 (AID 1065). Conditions: higher = more signal, COS7 lysate expressing mutant human TOR1A.
Test [3] is described as follows: small molecules captured by biotinylated probe aFGF2 – biochemical, small-molecule microarray, fluorescence 635/667, stem cell growth factor project, primary screen (AID 1067).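 Further: measures binding of biotinylated aFGF2 protein to printed compounds on slides; z-score merges feature fluorescence and signal-to-noise across triplicate slides.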 The conditions noted are these: higher = more signal.
A short description of test [4]: small molecules captured by biotinylated probe aFGF10 – biochemical, small-molecule microarray, fluorescence 635/667, stem cell growth factor project, primary screen (AID 1071).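 Further: score merges 667 nm spot intensity and signal to noise from triplicate slides.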 Conditions: higher = more signal.
In test [5] the target is Neurogenic locus notch homolog protein 2 (Homo sapiens) (UniProt Q04721). The test can be described thus: small molecules binding Notch2 protein – biochemical, small-molecule microarray, 635 nm fluorescence, stem cell growth factors, primary screen (AID 1073). Conditions: higher = more signal.
Chain of Neurogenic locus notch homolog protein 2 (Homo sapiens) (Q04721 whole entry, looked up, canonical isoform): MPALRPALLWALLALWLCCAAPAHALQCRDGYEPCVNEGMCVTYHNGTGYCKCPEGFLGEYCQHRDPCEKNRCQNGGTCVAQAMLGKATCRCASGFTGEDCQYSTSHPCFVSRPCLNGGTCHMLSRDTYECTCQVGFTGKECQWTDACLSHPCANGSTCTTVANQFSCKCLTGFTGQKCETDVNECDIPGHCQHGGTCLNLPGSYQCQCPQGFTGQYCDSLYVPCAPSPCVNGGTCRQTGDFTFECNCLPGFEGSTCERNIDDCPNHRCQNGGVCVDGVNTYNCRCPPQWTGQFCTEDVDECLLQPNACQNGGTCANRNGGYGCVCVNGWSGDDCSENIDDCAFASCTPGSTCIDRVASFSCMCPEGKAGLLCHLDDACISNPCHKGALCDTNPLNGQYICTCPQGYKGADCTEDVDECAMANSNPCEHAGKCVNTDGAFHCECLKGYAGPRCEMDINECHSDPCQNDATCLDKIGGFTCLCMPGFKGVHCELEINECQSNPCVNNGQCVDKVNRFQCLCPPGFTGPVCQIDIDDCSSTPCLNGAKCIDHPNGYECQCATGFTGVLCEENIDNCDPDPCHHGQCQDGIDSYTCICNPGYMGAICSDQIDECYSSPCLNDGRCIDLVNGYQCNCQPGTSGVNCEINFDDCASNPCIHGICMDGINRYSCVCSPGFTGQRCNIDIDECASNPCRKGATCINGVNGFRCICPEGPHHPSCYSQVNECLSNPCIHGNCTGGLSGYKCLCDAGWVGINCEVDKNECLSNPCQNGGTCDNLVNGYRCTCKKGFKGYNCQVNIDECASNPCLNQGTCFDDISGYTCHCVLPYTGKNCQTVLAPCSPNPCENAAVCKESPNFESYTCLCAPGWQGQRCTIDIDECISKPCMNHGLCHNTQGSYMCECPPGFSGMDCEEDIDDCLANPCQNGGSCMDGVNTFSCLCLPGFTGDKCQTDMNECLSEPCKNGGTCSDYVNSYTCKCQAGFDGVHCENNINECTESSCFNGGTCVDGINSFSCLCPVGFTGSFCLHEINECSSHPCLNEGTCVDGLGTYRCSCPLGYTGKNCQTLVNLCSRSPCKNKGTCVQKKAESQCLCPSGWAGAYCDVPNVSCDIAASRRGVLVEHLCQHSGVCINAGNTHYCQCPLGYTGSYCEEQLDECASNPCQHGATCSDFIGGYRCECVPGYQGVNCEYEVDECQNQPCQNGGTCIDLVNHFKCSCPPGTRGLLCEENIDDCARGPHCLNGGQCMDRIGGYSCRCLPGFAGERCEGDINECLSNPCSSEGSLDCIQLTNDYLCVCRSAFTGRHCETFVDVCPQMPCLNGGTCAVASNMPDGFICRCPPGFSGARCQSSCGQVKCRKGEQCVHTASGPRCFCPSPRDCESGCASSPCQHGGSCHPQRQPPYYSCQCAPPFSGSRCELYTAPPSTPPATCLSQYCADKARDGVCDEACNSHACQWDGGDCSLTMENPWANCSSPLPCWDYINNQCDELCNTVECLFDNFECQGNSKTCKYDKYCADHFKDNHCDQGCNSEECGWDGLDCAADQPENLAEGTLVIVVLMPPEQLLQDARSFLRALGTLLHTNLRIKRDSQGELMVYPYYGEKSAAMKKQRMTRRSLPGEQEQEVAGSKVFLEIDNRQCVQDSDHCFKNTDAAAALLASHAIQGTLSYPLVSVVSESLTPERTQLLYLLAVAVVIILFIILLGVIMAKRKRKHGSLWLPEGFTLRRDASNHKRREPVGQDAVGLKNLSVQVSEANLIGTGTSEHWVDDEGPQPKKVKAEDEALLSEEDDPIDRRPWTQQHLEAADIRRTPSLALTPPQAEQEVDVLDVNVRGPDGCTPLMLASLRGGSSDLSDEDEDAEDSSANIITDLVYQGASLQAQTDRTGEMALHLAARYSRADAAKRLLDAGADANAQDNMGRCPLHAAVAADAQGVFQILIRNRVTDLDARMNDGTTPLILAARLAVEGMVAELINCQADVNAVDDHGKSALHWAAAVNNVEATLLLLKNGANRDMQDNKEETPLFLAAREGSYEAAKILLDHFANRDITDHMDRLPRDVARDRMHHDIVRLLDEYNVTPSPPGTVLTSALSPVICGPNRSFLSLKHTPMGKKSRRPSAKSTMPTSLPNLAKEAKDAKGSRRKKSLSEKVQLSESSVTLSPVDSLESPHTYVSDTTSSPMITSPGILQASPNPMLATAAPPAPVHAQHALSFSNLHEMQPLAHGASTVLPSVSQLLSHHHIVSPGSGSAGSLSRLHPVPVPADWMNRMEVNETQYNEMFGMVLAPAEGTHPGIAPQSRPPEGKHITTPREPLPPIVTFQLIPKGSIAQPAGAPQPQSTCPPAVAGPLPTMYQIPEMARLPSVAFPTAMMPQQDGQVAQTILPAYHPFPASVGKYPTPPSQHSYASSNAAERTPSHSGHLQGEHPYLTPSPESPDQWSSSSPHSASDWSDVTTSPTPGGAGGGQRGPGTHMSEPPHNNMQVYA
Test [6] deals with Pro-neuregulin-1, membrane-bound isoform (Homo sapiens) (UniProt Q02297). The test can be described thus: small molecules binding neuregulin-1 protein – biochemical, small-molecule microarray, fluorescence 635/667, psychiatric disease protein project, primary screen (AID 1075).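 Further: score combines 667 nm spot fluorescence with signal to noise.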 Conditions: NRG1 binding, 635 nm fluorescence, higher = more signal.
Chain of Pro-neuregulin-1, membrane-bound isoform (Homo sapiens) (Q02297 whole entry, looked up, the tested form may be a part, canonical isoform): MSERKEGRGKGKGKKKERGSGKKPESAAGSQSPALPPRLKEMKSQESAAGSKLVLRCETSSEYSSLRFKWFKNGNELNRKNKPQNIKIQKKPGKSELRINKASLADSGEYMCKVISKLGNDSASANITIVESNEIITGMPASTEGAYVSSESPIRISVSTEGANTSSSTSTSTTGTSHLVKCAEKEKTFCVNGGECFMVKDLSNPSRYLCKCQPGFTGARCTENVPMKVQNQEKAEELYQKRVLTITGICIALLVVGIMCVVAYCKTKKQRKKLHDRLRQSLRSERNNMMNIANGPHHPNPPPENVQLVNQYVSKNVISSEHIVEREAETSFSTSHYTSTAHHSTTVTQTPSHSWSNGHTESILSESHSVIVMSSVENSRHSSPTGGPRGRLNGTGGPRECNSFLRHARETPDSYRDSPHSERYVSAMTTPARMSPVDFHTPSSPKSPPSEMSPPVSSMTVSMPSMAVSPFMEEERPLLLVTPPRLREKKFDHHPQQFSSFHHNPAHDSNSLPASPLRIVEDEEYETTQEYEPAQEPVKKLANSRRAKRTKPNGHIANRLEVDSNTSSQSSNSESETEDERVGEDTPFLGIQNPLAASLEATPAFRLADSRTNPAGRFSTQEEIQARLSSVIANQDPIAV
The subject of test [7] is Neuregulin-1 EGF-like domain. The test can be described thus: small molecules binding NRG1 EGF domain – biochemical, small-molecule microarray, 635 nm fluorescence, primary screen (AID 1081).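 Further: binding of the protein to compounds printed on small-molecule microarray slides.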 The conditions noted are these: higher = more signal.
Test [8] can be described thus: FRG1 expression reporter modulators in myotubes – cell-based, C2C12 myotubes, firefly/Renilla luciferase, luminescence, FRG1 inhibition for FSHD, primary screen (AID 1084). The conditions noted are these: FRG1 promoter luciferase, higher = more signal, called active from +8 up or from −8 down.
A short description of test [9]: small molecules captured by biotinylated probe aFST – biochemical, small-molecule microarray, fluorescence 635/667, stem cell growth factor project, primary screen (AID 1086).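 Further: score merges 667 nm fluorescence with signal-to-noise of each printed compound spot.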 Conditions: higher = more signal.
Test [10] in a line: binders of probe aHhip on microarray, primary screen, stem cell growth factor project, biochemical, small-molecule microarray, fluorescence 635/667 (AID 1087).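 Further: score merges spot fluorescence at 667nm with spot signal to noise ratio.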 Conditions: higher = more signal.

Consider `CCOC(=O)CCN1C(=O)[C@H]2[C@H]3[C@H](O)[C@H](O)CC(=NNC(=O)OCc4ccc(OC)cc4)[C@H]3CC[C@H]2C1=O`, for which the composite z-score in test [1] is -0.41; in [2], 0.339; in [3], -0.116; in test [4], 0.155; in test [5], 0.68; in test [6], 0.0204. Also, the composite z-score in [7] was 0.0944; in test [9], 0.245; in test [10] it was -0.329. Also, the z-score in test [8] was -0.971 (inactive).

Take `C[C@H]1CC[C@@H](C(=O)O)N[C@@H]1c1cccc(N2CCCC2=O)c1`: the composite z-score in [1] is -0.304; in test [2], 0.141; in [3] it was -0.145; in [4], 0.22; in test [5], 0.408; in test [6], -0.153. The composite z-score in test [7] came to 0.17; in [9] it was 0.149; in test [10] it was 0.107. Also, the z-score in [8] is 0.304 (inactive).

`COC(=O)CC=C[C@@H](C)[C@@H](C=NOC[C@@H](O)COCc1ccco1)OC`: the composite z-score in test [1] was -0.663; in test [2], 2.07; in [3] it was -0.225; in [4] it was -0.813; in test [5], -1.05; in test [6], -0.209. The composite z-score in test [7] was 0.532; in test [9], -0.466; in [10], -0.164. Also, in test [8], the z-score was 0.103 (inactive).

In the case of `C[C@@H]1CC[C@H]2C(=O)O[C@@H](COc3ccc(C(C)(C)C)cc3)CN2[C@H]1c1ccc(Br)cc1`, the composite z-score is -0.348 in test [1]; 0.0745 in test [2]; -0.103 in test [3]; 0.085 in test [4]; -0.0477 in test [5]; 0.101 in [6]. The composite z-score in test [7] was -0.4; in test [9] it was 0.153; in [10] it was -0.16. For the same molecule, in [8], the z-score was 0.732 (inactive).

With `O=C1C[C@@H](O)[C@@H](O)[C@@H]2[C@@H]3C(=O)N(C4CCCCC4)C(=O)[C@@H]3CC[C@@H]12`, the composite z-score in test [1] is -0.371; in test [2] it was 0.159; in test [3], -0.0113; in test [4] it was 0.394; in test [5], 0.334; in [6] it was 1.05. The results for the composite z-score in test [7], in test [9] and in test [10] were 0.546, 0.0535 and -0.0237, respectively. For the same molecule, in test [8], the z-score is 0.129 (inactive).

For the molecule `CC(C)(C)N1C(=O)[C@H]2[C@H]3[C@H](O)[C@H](O)CC(=NNC(=O)OCc4ccccc4)[C@H]3CC[C@H]2C1=O`, the composite z-score in [1] is -0.642; in test [2], 0.0714; in test [3], -0.0684; in test [4], 0.559; in test [5], 0.389; in test [6] it was 0.26. Besides, the values for the composite z-score in [7], in [9] and in test [10] were 0.748, -0.0777 and -0.169, respectively. In addition, in test [8], the z-score is -0.0034 (inactive).

For the molecule `CCOC(=O)[C@H](Cc1ccccc1)NC(=O)CCC1CC(OC(=O)NCCc2ccc(F)cc2)CC2(CCCC(COC(=O)NCc3cccc(C(F)(F)F)c3)O2)O1` (stereo not given in full), the composite z-score is -0.334 in [1]; 0.0606 in test [2]; 0.0102 in test [3]; 0.758 in test [4]; 1.49 in test [5]; 1.28 in [6]. Besides, the composite z-score in test [7] was 1.05; in test [9], 0.332; in [10] it was -0.121. Moreover, the z-score in test [8] is -0.342 (inactive).

For `COc1ccc(O[C@H]2C=C[C@@H](c3ccccc3)O[C@@H]2CON=C(C)CCN2CCCc3nc(C)c(C)cc32)cc1`, the composite z-score in test [1] was -0.353; in test [2], 0.0823; in test [3], -0.0812; in test [4], 0.076; in test [5] it was 0.476; in [6], 0.626. Moreover, the values for the composite z-score in test [7], in [9] and in test [10] were 0.954, 0.698 and -0.0328, respectively. Further, in [8], the z-score was -0.303 (inactive).

Take `COC(=O)[C@H](C)NC(=O)CCC1CC(OC(=O)NCc2ccc3c(c2)OCO3)CC2(CCCC(COC(=O)NCCC(C)C)O2)O1` (stereo not given in full): the composite z-score in test [1] was -0.312; in test [2] it was 0.255; in test [3], -0.0837; in test [4], 0.338; in test [5], 0.821; in test [6], 1.14. Further, the results for the composite z-score in [7], in test [9] and in [10] were 0.808, 0.0929 and -0.318, respectively. Further, in test [8], the z-score was 1.52 (inactive).

Regarding `CO[C@H]1COC(=O)[C@H](C)COC(=O)[C@@H](OCc2ccccc2)C=C[C@@H]1C`, the composite z-score was -0.411 in test [1]; 0.0756 in [2]; -0.178 in test [3]; 0.0844 in test [4]; -0.501 in test [5]; -0.319 in [6]. For the same molecule, the composite z-score in test [7] was -0.365; in test [9] it was 1.27; in [10], 0.449. In [8], the z-score is -0.224 (inactive).

Regarding `COC(=O)C(C(=O)OC)C1CCCC(=O)C1` (stereo not given), the composite z-score was -0.414 in test [1]; 1.45 in [2]; -0.0611 in test [3]; 0.353 in test [4]; 0.329 in test [5]; -0.146 in test [6]. The results for the composite z-score in [7], in test [9] and in test [10] were -0.127, 0.406 and -0.264, respectively. For the same molecule, the z-score in test [8] is 0.335 (inactive).

For `CCOC(=O)CCN1C(=O)[C@H]2[C@H]3[C@H](O)[C@H](O)CC(=O)[C@@H]3CC[C@H]2C1=O`, the composite z-score in [1] is -0.577; in [2] it was 0.125; in test [3], -0.16; in test [4] it was 0.832; in [5], 0.916; in test [6] it was 0.102. Besides, the composite z-score is 0.482 in [7], 0.658 in [9] and -0.27 in test [10]. Also, the z-score in [8] is -0.407 (inactive).

Consider `COC(=O)[C@H](C)NC(=O)CCC1CC(OC(=O)NCCc2ccc(F)cc2)CC2(CCCC(COC(=O)NCCc3ccccc3OC)O2)O1` (stereo not given in full), for which the composite z-score in test [1] is -0.93; in [2], -0.328; in test [3], -0.172; in test [4], 0.706; in test [5], 1.16; in test [6], 0.608. Further, the values for the composite z-score in test [7], in test [9] and in test [10] were 0.729, -0.0835 and -0.361, respectively. In test [8], the z-score is -0.0438 (inactive).

As for `COc1ccc(COC(=O)NN=C2C[C@@H](O)[C@@H](O)[C@@H]3[C@@H]4C(=O)N(C5CCCCC5)C(=O)[C@@H]4CC[C@@H]23)cc1`, the composite z-score is 0.848 in test [1]; -0.132 in test [2]; -0.0883 in test [3]; -0.176 in test [4]; -0.515 in test [5]; -0.112 in test [6]. Also, the composite z-score was -0.313 in test [7], 1.34 in test [9] and -0.48 in test [10]. Further, the z-score in test [8] is 0.468 (inactive).
